Experimental data from PubChem BioAssay AID504583 (Broad Institute, 2011).
Measured potencies and affinities stand elsewhere. Inconclusive results are not listed. The source made the active and inactive calls.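 Rule for the calls: active = lowers substrate conversion with a fitted half-maximal potency at most ten times the top dose, in every run; inconclusive = runs disagree, or flat weak or poorly fitted curves; inactive = every run inactive, flat, weak or opposite direction.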

Each compound was assayed against cAMP-dependent protein kinase catalytic subunit alpha (Homo sapiens) (UniProt P17612) (assay: PKA catalytic subunit inhibitors, dose response, biochemical, Caliper mobility shift, dry powder samples (AID 504583)). Settings: recombinant PKA, Caliper peptide phosphorylation % conversion; series mostly up to 10 µM.

outcome, inactive:
COc1cc(N2CCN(C)CC2)ccc1Nc1ncc2c(n1)N1CCC[C@H]1CC(=O)N2C
COc1cc(/C=N/n2c(-c3ccccc3)n[nH]c2=S)ccc1O
CC(Oc1ccc2c(c1)c1ccnc3c4ccccc4c(=O)n2c13)C(=O)NCCN1CCOCC1 (centres undefined)
CN1CCN(c2ccc(Nc3ncc4c(n3)N(C)c3ccccc3C(=O)N4C)cc2)CC1
COc1cc(N2CCC(O)CC2)ccc1Nc1ncc2c(n1)N1CCc3cccc(c31)C(=O)N2C
CCOc1ccccc1C(=O)Nc1cc(Cl)ccc1O
O=C1NCCCc2c1oc1ccc(O)cc21
Oc1ccc(Nc2nc(-c3ccccc3O)nc3ccccc23)cc1
COc1cc(N2CCC(N3CCN(C)CC3)CC2)ccc1Nc1ncc2c(n1)N(C1CCCC1)C(C)CC(=O)N2C (centres undefined)
COc1cc(N2CCN(C)CC2)ccc1Nc1ncc2c(n1)N(C)c1ccccc1C(=O)N2C
COc1cc(N2CCN(C)CC2)ccc1Nc1ncc2c(n1)N(C)c1sccc1C(=O)N2C
COc1cc(/C=C2\SC(N)=NC2=O)ccc1O
COc1cc(C(=O)NC2CCN(C)CC2)ccc1Nc1ncc2c(n1)N(C1CCC(O)CC1)CCC(=O)N2C (centres undefined)
Cc1ncc(/C=C2\C(=O)Nc3ccccc32)[nH]1
CC(=O)N(C)c1ccc(N=Cc2c(O)ccc3ccccc23)cc1
CCCn1c(NC(=O)c2cccc(S(=O)(=O)N3CCCC3)c2)nc2ccccc21
O=C1NC(=NCc2ccccc2)S/C1=C/c1ccc(O)cc1
O=C(Nc1ccccc1-c1nc2ccccc2[nH]c1=O)c1cccs1
COc1cc(C(=O)N2CCC(N3CCN(C)CC3)CC2)ccc1Nc1ncc2c(n1)N(C)c1ccccc1C(=O)N2C
COc1cc(N2CCN(C)CC2)ccc1Nc1ncc2c(n1)N(C1CCCC1)C(C)CC(=O)N2C (centres undefined)
O=C(Nc1ccccc1-c1ccccc1)c1ccc(Br)o1
CC(C)n1cnc2c(Nc3cccc(Cl)c3)nc(NCCO)nc21
COc1cc(N2CCC(N3CCN(C)CC3)CC2)ccc1Nc1ncc2c(n1)N1CCC[C@H]1CC(=O)N2C
COc1cc(/C=C2\SC(=Nc3ccccc3OC)NC2=O)ccc1O
